# Calls of active or inactive are those of the source. Unless noted, how the calls were made is not given here.
# How the values were obtained:
# [1] = resazurin metabolic signal in HepG2 cells – cell-based, resazurin fluorescence, 24 h, PK04 Diversity Set, profiling panel (AID 1172); settings: HepG2 viability, higher = more signal
# [2] = budding yeast growth changes without added modifier – OD600, strain BY4716, 24 h, basal condition, primary screen (AID 1173); settings: S. cerevisiae BY4716 growth, OD600, 24 h; higher = more signal, called active from +8 up or from −8 down
# [3] = viability profiling in MM1S myeloma cells – cell-based, resazurin fluorescence, basal, 24 h, PK04 Diversity Set, profiling panel (AID 1174); settings: higher = more signal, called active from +8 up or from −8 down;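 further: MM1S multiple myeloma cell line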
# [4] = biological target: Dihydroorotate dehydrogenase (quinone), mitochondrial (Plasmodium falciparum (isolate 3D7)) (UniProt Q08210); assay: inhibition of P. falciparum DHODH – biochemical, C-terminal His tag, absorbance 600 nm, primary screen (AID 1175); settings: PfDHODH enzyme, DCIP absorbance 600 nm; higher = more signal, called active from +8 up or from −8 down;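 further: recombinant parasite enzyme with a five histidine tag at its C terminus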
# Dihydroorotate dehydrogenase (quinone), mitochondrial (Plasmodium falciparum (isolate 3D7)), sequence (Q08210 whole entry, looked up): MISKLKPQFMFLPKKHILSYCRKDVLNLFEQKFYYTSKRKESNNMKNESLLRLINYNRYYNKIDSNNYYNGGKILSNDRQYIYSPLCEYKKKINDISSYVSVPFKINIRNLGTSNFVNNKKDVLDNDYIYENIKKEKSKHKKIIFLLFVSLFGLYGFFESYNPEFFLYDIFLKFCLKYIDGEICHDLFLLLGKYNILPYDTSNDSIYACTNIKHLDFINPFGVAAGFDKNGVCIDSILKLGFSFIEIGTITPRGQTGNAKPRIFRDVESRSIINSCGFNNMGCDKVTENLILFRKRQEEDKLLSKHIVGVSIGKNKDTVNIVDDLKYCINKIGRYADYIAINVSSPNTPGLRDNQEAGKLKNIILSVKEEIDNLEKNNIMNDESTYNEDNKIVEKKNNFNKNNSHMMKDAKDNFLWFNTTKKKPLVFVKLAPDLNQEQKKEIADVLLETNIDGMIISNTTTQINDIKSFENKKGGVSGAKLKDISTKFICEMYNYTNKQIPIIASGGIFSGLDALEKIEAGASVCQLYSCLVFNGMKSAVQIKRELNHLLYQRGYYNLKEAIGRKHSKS
# [5] = inhibition of PAO1 biofilm formation – strain PAO1, LB-PBS medium, absorbance 600 nm, primary screen (AID 1176); settings: P. aeruginosa PAO1 growth/biofilm, A600, 12 h; higher = more signal
# [6] = growth modulation of vineyard yeast isolate – strain RM11-1a, OD600, basal, 24 h, primary screen (AID 1177);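 further: cultures grown under basal conditions with no added stressor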; settings: S. cerevisiae RM11-1a growth, OD600, 24 h; higher = more signal, called active from +8 up or from −8 down
# [7] = growth of efflux-deficient E. coli DRC39 – strain DRC39, OD650, 24 h, E. coli filamentation inducers, primary screen (AID 1178);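 further: growth measured as culture turbidity by optical density at 650 nm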; settings: E. coli DRC39 acrAB, higher = more signal, called active from +8 up or from −8 down
# [8] = growth of efflux-deficient E. coli DRC39 – strain DRC39, OD650, 48 h, E. coli filamentation inducers, primary screen (AID 1179);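 further: screen aims at cell division blockers that make cells filament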; settings: E. coli DRC39 delta-acrAB growth, higher = more signal, called active from +8 up or from −8 down
# [9] = viability profiling in RPMI8226 myeloma cells – cell-based, resazurin fluorescence, basal, 24 h, PK04 Diversity Set, profiling panel (AID 1180); settings: higher = more signal;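 further: RPMI8826 multiple myeloma cell line at 5000 cells per well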
# [10] = biological target: E3 ubiquitin-protein ligase XIAP (Homo sapiens) (UniProt P98170); assay: small molecules binding XIAP protein – biophysical, small-molecule microarray, fluorescence 635 nm, primary screen (AID 1181); settings: higher = more signal;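 further: score merges 667 nm emission and signal to noise over triplicate slides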
# E3 ubiquitin-protein ligase XIAP (Homo sapiens), sequence (P98170 whole entry, looked up, the tested form may be a part): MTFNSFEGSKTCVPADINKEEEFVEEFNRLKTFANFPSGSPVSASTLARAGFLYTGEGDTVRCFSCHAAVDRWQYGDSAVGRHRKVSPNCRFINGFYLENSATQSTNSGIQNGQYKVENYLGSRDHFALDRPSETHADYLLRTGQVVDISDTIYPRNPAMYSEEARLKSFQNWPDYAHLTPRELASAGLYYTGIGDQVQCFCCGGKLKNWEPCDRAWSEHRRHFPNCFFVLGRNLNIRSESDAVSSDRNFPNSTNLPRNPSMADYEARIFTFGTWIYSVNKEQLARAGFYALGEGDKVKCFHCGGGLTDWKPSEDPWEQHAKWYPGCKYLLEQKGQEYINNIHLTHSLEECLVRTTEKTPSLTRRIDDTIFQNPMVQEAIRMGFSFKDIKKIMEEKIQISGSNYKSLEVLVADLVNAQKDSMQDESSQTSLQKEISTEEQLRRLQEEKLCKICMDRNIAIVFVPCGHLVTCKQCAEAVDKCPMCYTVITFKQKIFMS
# [11] = test system: XIP peptide (Xip251-270) binding; assay: XIP fragment 251-270 binding compounds – biochemical, small-molecule microarray, fluorescence 635/667 nm, 0.1 µg/mL protein, primary screen (AID 1182); settings: fluorescent protein binding, 635 nm, higher = more signal, called active from +8 up or from −8 down
# XIP peptide (Xip251-270) = assay: compounds binding XIP fragment 251-270 – biochemical, small-molecule microarray, fluorescence 635/667 nm, 0.5 µg/mL protein, primary screen (AID 1183); settings: fluorescence 635 nm, higher = more signal
# [12] = blood-stage malaria parasite viability loss – strain 3D7, DAPI fluorescence, 100 nL, primary screen (AID 1184);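 further: parasites grown inside human red blood cells in medium with human serum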; settings: P. falciparum 3D7 growth, 3 d, higher = more signal
# [13] = biological target: Homeobox protein Hox-A13 (Mus musculus) (UniProt Q62424); assay: disruptors of Hoxa13 oligonucleotide interaction – biochemical, fluorescence polarization, labeled oligonucleotide, primary screen (AID 1185); settings: Hoxa13:DNA binding, 15 min, higher = more signal, called active from +8 up or from −8 down
# Homeobox protein Hox-A13 (Mus musculus), sequence (Q62424 whole entry, looked up): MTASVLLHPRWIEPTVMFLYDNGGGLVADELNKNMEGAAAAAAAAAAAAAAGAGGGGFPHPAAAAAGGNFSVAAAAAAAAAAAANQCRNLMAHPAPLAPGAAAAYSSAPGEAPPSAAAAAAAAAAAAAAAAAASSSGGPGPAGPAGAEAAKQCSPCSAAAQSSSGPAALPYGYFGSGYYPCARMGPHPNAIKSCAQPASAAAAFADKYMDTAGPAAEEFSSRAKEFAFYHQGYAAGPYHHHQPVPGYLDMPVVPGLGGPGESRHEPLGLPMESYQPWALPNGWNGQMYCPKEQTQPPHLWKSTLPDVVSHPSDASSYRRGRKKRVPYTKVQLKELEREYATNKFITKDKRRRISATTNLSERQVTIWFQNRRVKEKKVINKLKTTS
# [14] = blockers of DNA damage checkpoint Chk1 activation – imaging, HeLa, hydroxyurea, phospho-Chk1 antibody, percent positive cells, primary screen (AID 1186); settings: hydroxyurea-induced phospho-Chk1 immunofluorescence imaging, higher = more signal
# [15] = blockers of DNA damage checkpoint Chk1 activation – imaging, HeLa, hydroxyurea, phospho-Chk1 nuclear intensity, primary screen (AID 1187); settings: hydroxyurea-induced phospho-Chk1 immunofluorescence imaging, higher = more signal
SMILES,z-score [1],z-score [2],z-score [3],composite z-score [4],z-score [5],z-score [6],z-score [7],z-score [8],z-score [9],composite z-score [10],composite z-score [11],composite z-score (XIP peptide (Xip251-270)),z-score [12],z-score [13],z-score [14],z-score [15]
CC(C)C(=C=CC[C@@H](O)c1ccc(OCCO)cc1)C[C@@H](O)c1ccccn1,-0.287,-0.492 (inactive),-0.426 (inactive),-11.9 (active),0.85 (inactive),0.406 (inactive),-0.235 (inactive),-0.0608 (inactive),-0.538,0.273,1.5 (inactive),0.198,-0.278,-5.14 (inactive),-0.329 (inactive),-0.22 (inactive)
C=C(CCCC)/C(=C/C[C@@H](OC(=O)c1ccncc1)c1ccc(OCCO)cc1)c1cc(C(=O)OC)ccc1OC,0.691,1.1 (inactive),0.234 (inactive),-0.265 (inactive),-0.39 (inactive),0.826 (inactive),0.885 (inactive),0.868 (inactive),0.572,-0.141,0.35 (inactive),0.565,-2.8,-3.62 (inactive),-0.377 (inactive),0.106 (inactive)
CO[C@H]1O[C@H](CO)[C@@H](OC(=O)Nc2ccc(C(F)(F)F)cc2)[C@H](OC(=O)Nc2ccc3c(c2)OCO3)[C@@H]1OC(=O)Nc1ccc2c(c1)OCO2,-1.09,0.867 (inactive),-2.45 (inactive),0.524 (inactive),1.54 (inactive),3.25 (inactive),1.53 (inactive),0.2 (inactive),-1.97,0.098,1.42 (inactive),0.901,-2.09,-5.46 (inactive),-0.328 (inactive),-0.0864 (inactive)
CC[C@@H]1C=C(C(=O)O)[C@H](c2ccc(Br)cc2)N1S(=O)(=O)c1ccc(C)cc1,-0.386,-0.14 (inactive),-0.459 (inactive),-0.412 (inactive),-0.116 (inactive),-0.716 (inactive),-0.593 (inactive),0.295 (inactive),-1.51,0.157,0.693 (inactive),0.159,-0.737,-3.11 (inactive),-0.0321 (inactive),0.0367 (inactive)
Cc1ccc(S[C@]2(C(=O)NC3CC3)CC(=O)N(Cc3ccccc3)[C@@H]2c2ccc(CO)cc2I)cc1,0.417,-3.23 (inactive),-2.45 (inactive),-1.47 (inactive),0.751 (inactive),-1.46 (inactive),0.714 (inactive),0.753 (inactive),-1.71,-0.252,0.135 (inactive),0.387,-0.0873,-2.79 (inactive),0.327 (inactive),0.794 (inactive)
CCCCCN1CC=CC23O[C@@H]4C=CCCOC(=O)C4[C@H]2C(=O)N(CCCCCO)[C@@H]3C1=O (some centres undefined),0.476,0.388 (inactive),0.66 (inactive),-0.185 (inactive),-0.304 (inactive),0.467 (inactive),0.685 (inactive),0.67 (inactive),0.802,0.263,0.382 (inactive),-0.0494,0.798,-4.21 (inactive),0.251 (inactive),0.408 (inactive)
CCCCC(CC)C(O)C1C=CC2C(=O)N(Cc3ccccc3)C(=O)C2N1n1cnnc1 (centres undefined),-0.661,0.374 (inactive),-0.763 (inactive),-0.495 (inactive),-0.445 (inactive),-0.666 (inactive),-1.03 (inactive),-1.46 (inactive),-1.01,0.0228,0.0978 (inactive),0.671,-0.465,-3.42 (inactive),0.419 (inactive),-0.454 (inactive)
NCCCCCCNC(=O)[C@@H]1C[C@@H]2C(=O)NCC(=O)N2[C@@H]1c1ccc(O)cc1,-0.45,0.333 (inactive),1.02 (inactive),0.99 (inactive),0.696 (inactive),0.681 (inactive),-0.0366 (inactive),-0.697 (inactive),0.08,0.0761,-0.0092 (inactive),0.755,-0.634,-1.98 (inactive),0.563 (inactive),0.457 (inactive)
C=CC[C@@]12N=C(c3ccc(OCCCO)cc3)O[C@@H]1c1ccccc1N(C)C2=O,-0.0241,-0.926 (inactive),-2.53 (inactive),0.579 (inactive),0.0684 (inactive),1.46 (inactive),0.817 (inactive),1.18 (inactive),-0.912,0.368,0.535 (inactive),0.759,-1.9,-4.57 (inactive),0.221 (inactive),0.444 (inactive)
CCC[C@@H]1C[C@@]1(CCC)[C@@H](NC(=O)c1ccccc1)c1cccc(Cl)c1,-0.141,1.74 (inactive),0.208 (inactive),0.249 (inactive),-0.195 (inactive),2.26 (inactive),-0.557 (inactive),-0.514 (inactive),1.09,-0.0326,0.11 (inactive),-0.211,-0.348,2.13 (inactive),-0.769 (inactive),-0.608 (inactive)
CC(C)NC(=O)[C@@H]1c2ccccc2C(=O)N(C2Cc3ccccc3C2)[C@H]1c1ccc(CO)cc1,0.785,0.0928 (inactive),1.16 (inactive),-0.427 (inactive),-0.0528 (inactive),0.744 (inactive),0.859 (inactive),0.95 (inactive),1.59,0.133,0.536 (inactive),0.787,-0.826,-1.94 (inactive),-0.24 (inactive),0.0987 (inactive)
CC(C)[Si]1(C(C)C)O[C@@H](c2ccccc2)c2cc(-c3ccc(-c4ccc(Cl)c(Cl)c4)o3)nc(-c3ccccc3)c21,-0.0945,-1.38 (inactive),-0.274 (inactive),1.74 (inactive),0.574 (inactive),-0.282 (inactive),-0.0522 (inactive),-0.221 (inactive),-0.406,-0.202,-0.142 (inactive),0.6,0.283,-1.68 (inactive),0.025 (inactive),-0.606 (inactive)
CC(C)C(CO)N1C(=O)[C@@H]2C3C(=O)OCCC/C=C\[C@H]3OC23C=CCN(CCN2CCOCC2)C(=O)[C@@H]13 (some centres undefined),-0.723,0.384 (inactive),-0.686 (inactive),-3.09 (inactive),0.109 (inactive),-0.0505 (inactive),1.01 (inactive),0.566 (inactive),-0.586,0.0191,-0.0949 (inactive),-0.816,1.17,-7 (inactive),0.248 (inactive),-0.0469 (inactive)
O=C1C2C=CC(C(O)CCc3ccccc3)N(Nc3ccccc3F)C2C(=O)N1c1ccccc1 (centres undefined),0.0011,0.14 (inactive),0.209 (inactive),-0.442 (inactive),0.0083 (inactive),-0.253 (inactive),-0.837 (inactive),0.0277 (inactive),0.799,0.272,0.605 (inactive),0.524,-0.0934,-2.76 (inactive),0.652 (inactive),0.699 (inactive)
CCOC(=O)[C@H]1C/C=C/C[C@H](C(=O)OCC)C(=O)O[C@H]2[C@@H](OC)O[C@H](CO)[C@@H](OC(=O)c3c(OC)cccc3OC)[C@@H]2OC1=O,-3.51,-0.964 (inactive),-3.73 (inactive),-0.232 (inactive),0.498 (inactive),0.996 (inactive),0.0332 (inactive),0.328 (inactive),-3.51,-0.102,0.676 (inactive),0.709,0.754,-3 (inactive),-0.0052 (inactive),-0.142 (inactive)
C=C[C@H](CO)NS(=O)(=O)c1ccc(Br)cc1,0.578,0.0356 (inactive),0.44 (inactive),-1.05 (inactive),-0.621 (inactive),0.34 (inactive),0.328 (inactive),0.276 (inactive),0.0112,-0.0559,-0.365 (inactive),0.242,0.843,0.205 (inactive),-0.462 (inactive),-0.458 (inactive)
C=C(CCCC)/C(=C/C[C@@H](OC(C)=O)c1ccc(OCCO)cc1)c1cnc2ccccc2c1,0.54,-0.845 (inactive),-0.267 (inactive),-4.4 (inactive),0.825 (inactive),-0.81 (inactive),1.85 (inactive),1.49 (inactive),0.445,-0.0228,0.591 (inactive),0.751,-3,-3.65 (inactive),-0.66 (inactive),-0.0832 (inactive)
C=CCC(OC(C)=O)[C@@H]1[C@@H](N(Cc2cc3ccccc3o2)C(=O)c2cccc3ccccc23)c2cc(OCCCO)ccc2N1C(=O)c1ccc(-c2ccccc2)cc1 (some centres undefined),-1.11,-0.356 (inactive),0.353 (inactive),-0.0369 (inactive),-1.27 (inactive),-0.208 (inactive),0.75 (inactive),-0.11 (inactive),0.03,-0.256,0.277 (inactive),0.287,-3.01,-0.424 (inactive),0.0396 (inactive),0.577 (inactive)
COc1cc(Br)cc(C(O)C2C=CC3C(=O)N(C)C(=O)C3N2N2CCCCC2)c1OC (centres undefined),-1.17,-1.43 (inactive),-1.17 (inactive),-0.282 (inactive),0.406 (inactive),1.25 (inactive),-0.596 (inactive),-0.683 (inactive),-1.07,0.0123,-0.0992 (inactive),0.823,-0.11,-2.65 (inactive),0.293 (inactive),0.0293 (inactive)
